Source: PubChem BioAssay (Tox21)
Records with an inconclusive call do not appear. Calls of active or inactive are those of the source. Unless noted, calls follow the shape of the dose curve; as a rule, active = well fitted curve in the direction sought with a large enough effect in the repeat runs; inconclusive = weak or mixed curves; inactive = no such curve, though single readings can be large; an effect the other way counts as inactive or inconclusive.

What was measured:
[1] = qHTS assay to identify small molecule antagonists of the glucocorticoid receptor (GR) signaling pathway - cell viability counter screen (AID 720693); also: nearly all actives have a fitted effect of over 55% in size
[2] = qHTS assay for identifying genotoxic compounds that show differential cytotoxicity against isogenic chicken DT40 cell lines with known DNA damage response pathways - Rev3 mutant cell line (AID 743014); also: nearly all actives have a fitted effect of over 55% in size; also: potency is read from the fitted curve at half-maximal effect
[3] = qHTS assay to identify small molecule antagonists of the androgen receptor (AR) signaling pathway using the MDA cell line - cell viability counter screen (AID 743041; also: nearly all actives have a fitted effect of over 45% in size)
In short: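 Same-well cytotoxicity was assessed by CellTiter-Fluor in MDA-kb2 AR-luc cells after 16 h of compound treatment under R1881 agonism.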

[4] = qHTS assay to identify small molecule antagonists of the thyroid receptor (TR) signaling pathway - cell viability counter screen (AID 743064); also: nearly all actives have a fitted effect of over 50% in size; also: potency is read from the fitted curve at half-maximal effect
In short: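 Same-well viability check: GH3.TRE-Luc cells stimulated with 1 nM T3 alongside test compound for 23.5 h, followed by CellTiter-Fluor fluorescence.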

[5] = qHTS assay to identify small molecule antagonists of the thyroid receptor (TR) signaling pathway (AID 743065); also: nearly all actives have a fitted effect of over 55% in size
In short: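 GH3.TRE-Luc rat pituitary cells (two TREs driving luciferase) were dosed with compound, then stimulated with 1 nM T3 (final) for 23.5 h at 37 C. ONE-Glo luminescence was the read-out, with CellTiter-Fluor fluorescence as the cytotoxicity counter-screen.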

[6] = system: thyroid hormone receptor (rat, GH3 cells); experiment: qHTS assay to identify small molecule agonists of the thyroid receptor (TR) signaling pathway (AID 743066; calls by dose curve)
[7] = qHTS assay to identify small molecule antagonists of the estrogen receptor alpha (ER-alpha) signaling pathway - cell viability counter screen (AID 743074; calls by dose curve;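 also: HEK293 cells carrying ER-alpha-UAS-bla reporter stimulated with 17beta-estradiol; nearly all actives have a fitted effect of over 45% in size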)
[8] = qHTS assay to identify small molecule antagonists of the estrogen receptor alpha (ER-alpha) signaling pathway using the BG1 cell line - cell viability counter screen (AID 743081);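 also: compound given together with 17beta-estradiol as the ER stimulus; nearly all actives have a fitted effect of over 45% in size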
[9] = qHTS assay to identify small molecule antagonists of the androgen receptor (AR) signaling pathway - cell viability counter screen (AID 743033; also: nearly all actives have a fitted effect of over 45% in size)
Aromatase (Homo sapiens) = Aromatase (Homo sapiens) (UniProt P11511); experiment: qHTS assay to identify aromatase inhibitors (AID 743083); also: nearly all actives have a fitted effect of over 55% in size
Chain of Aromatase (Homo sapiens) (P11511 whole entry, looked up): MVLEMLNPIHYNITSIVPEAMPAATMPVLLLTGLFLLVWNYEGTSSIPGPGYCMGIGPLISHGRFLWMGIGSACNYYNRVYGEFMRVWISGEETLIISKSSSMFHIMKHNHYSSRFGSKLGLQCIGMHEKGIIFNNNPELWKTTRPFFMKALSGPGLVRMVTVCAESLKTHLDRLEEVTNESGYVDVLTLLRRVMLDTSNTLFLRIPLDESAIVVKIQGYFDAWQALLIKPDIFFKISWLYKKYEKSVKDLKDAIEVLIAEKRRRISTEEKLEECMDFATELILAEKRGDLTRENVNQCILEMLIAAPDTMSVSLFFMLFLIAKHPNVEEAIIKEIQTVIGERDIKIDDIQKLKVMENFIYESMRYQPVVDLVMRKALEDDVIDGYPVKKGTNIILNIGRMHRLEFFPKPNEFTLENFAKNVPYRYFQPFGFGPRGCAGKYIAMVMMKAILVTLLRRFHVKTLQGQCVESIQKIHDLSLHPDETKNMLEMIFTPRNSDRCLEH

[10] = qHTS assay for identifying genotoxic compounds that show differential cytotoxicity against isogenic chicken DT40 cell lines with known DNA damage response pathways - wild type cell line (AID 743012); also: nearly all actives have a fitted effect of over 60% in size; also: potency is read from the fitted curve at half-maximal effect
In short: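 Cells (DT40 wild type, 300/well) are treated with DMSO-dissolved compounds after a ~0.5 h pre-incubation and kept 40 h at 37 C/5% CO2. Viability is then measured by CellTiter-Glo luminescence following 30 min at room temperature.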

[11] = target: Androgen receptor (Homo sapiens) (UniProt P10275); experiment: qHTS assay to identify small molecule antagonists of the androgen receptor (AR) signaling pathway (AID 743035; active = well fitted inhibition curve with a large enough effect in the signal ratio in the repeat runs, not every such curve was filed as active; the % refers to the signal ratio)
Chain of Androgen receptor (Homo sapiens) (P10275 whole entry, looked up): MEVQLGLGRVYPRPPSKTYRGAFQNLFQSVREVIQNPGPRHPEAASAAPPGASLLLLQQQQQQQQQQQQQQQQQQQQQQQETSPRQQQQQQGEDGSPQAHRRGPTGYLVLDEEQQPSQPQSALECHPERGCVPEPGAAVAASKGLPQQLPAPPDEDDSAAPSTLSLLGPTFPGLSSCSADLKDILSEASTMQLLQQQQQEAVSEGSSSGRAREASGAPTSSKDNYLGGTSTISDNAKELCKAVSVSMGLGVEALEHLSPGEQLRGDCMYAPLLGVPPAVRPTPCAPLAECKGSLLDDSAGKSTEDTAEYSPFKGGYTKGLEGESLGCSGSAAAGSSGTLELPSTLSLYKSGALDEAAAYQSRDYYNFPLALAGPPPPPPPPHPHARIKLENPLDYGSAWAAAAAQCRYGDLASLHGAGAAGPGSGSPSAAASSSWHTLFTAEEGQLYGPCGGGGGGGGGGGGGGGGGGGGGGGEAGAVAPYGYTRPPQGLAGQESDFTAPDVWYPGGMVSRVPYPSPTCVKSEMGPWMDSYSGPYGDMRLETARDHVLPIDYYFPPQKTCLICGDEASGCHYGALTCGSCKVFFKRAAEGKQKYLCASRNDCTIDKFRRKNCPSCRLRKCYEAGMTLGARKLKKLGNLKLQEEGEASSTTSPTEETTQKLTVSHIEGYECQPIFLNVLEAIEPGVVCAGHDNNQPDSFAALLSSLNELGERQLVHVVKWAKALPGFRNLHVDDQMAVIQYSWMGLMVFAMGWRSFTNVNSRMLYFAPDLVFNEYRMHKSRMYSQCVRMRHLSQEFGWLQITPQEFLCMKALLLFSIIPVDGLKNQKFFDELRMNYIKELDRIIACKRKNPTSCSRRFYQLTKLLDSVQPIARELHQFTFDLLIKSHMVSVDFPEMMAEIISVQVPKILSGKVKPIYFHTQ
In short: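 Antagonism is scored as loss of R1881-driven beta-lactamase reporter expression in HEK293 cells carrying the reporter under a UAS element, after 16 h co-treatment at 37C and a 2 h room-temperature FRET substrate read.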

[12] = target: Androgen receptor (Homo sapiens) (UniProt P10275); experiment: qHTS assay to identify small molecule agonists of the androgen receptor (AR) signaling pathway (AID 743036; active = well fitted activation curve with a large enough effect in the signal ratio in the repeat runs, with a control signal flat, not every such curve was filed as active; the % refers to the signal ratio; also: potency is read from the fitted curve at half-maximal effect)
In short: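 Agonist activity was scored by beta-lactamase reporter fluorescence in stably transfected HEK293 cells exposed to compounds for 16 h at 37C and 5% CO2. Substrate loading took 2 h at room temperature.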

[13] = target: Androgen receptor (Homo sapiens) (UniProt P10275); experiment: qHTS assay to identify small molecule agonists of the androgen receptor (AR) signaling pathway using the MDA cell line (AID 743040; also: nearly all actives have a fitted effect of over 20% in size; also: potency is read from the fitted curve at half-maximal effect)
In short: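 Human breast carcinoma MDA-kb2 reporter cells (MMTV-luc, AR/GR elements) were treated for 16 h at 37C in 0% CO2 following a 5 h settling period. Signal was quantified by ONE-Glo luminescence.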

[14] = target: Estrogen receptor (Homo sapiens) (UniProt P03372); experiment: qHTS assay to identify small molecule antagonists of the estrogen receptor alpha (ER-alpha) signaling pathway (AID 743069; active = well fitted curve in the direction sought with a large enough effect in the signal ratio in the repeat runs, not every such curve was filed as active; the % refers to the signal ratio)
Chain of Estrogen receptor (Homo sapiens) (P03372 whole entry, looked up): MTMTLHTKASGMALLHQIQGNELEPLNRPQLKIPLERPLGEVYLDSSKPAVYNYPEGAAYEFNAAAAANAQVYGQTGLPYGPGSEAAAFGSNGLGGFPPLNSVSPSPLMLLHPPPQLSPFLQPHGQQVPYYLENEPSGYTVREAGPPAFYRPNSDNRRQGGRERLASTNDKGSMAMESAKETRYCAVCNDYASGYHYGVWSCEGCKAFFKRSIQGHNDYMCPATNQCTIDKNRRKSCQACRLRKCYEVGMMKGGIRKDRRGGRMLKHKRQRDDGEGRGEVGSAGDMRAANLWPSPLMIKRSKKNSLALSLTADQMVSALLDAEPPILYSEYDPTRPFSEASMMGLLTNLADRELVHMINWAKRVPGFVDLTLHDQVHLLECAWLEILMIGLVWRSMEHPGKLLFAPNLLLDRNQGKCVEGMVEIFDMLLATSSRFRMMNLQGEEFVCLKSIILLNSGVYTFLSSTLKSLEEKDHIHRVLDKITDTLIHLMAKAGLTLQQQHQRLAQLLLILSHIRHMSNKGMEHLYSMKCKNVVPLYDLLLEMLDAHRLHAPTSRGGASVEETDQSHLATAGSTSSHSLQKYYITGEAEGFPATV
In short: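 Reporter cells (ER-alpha-bla, HEK293 background) are conditioned overnight in stripped-serum medium (2% charcoal-stripped FBS). Compound and 17beta-estradiol exposure runs 18 hr at 37C, 5% CO2.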

[15] = target: Estrogen receptor (Homo sapiens) (UniProt P03372); experiment: qHTS assay to identify small molecule agonists of the estrogen receptor alpha (ER-alpha) signaling pathway (AID 743075; calls by dose curve;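 also: HEK293 GripTite cells with ER-alpha and UAS-driven beta-lactamase reporter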)
[16] = target: Estrogen receptor (Homo sapiens) (UniProt P03372); experiment: qHTS assay to identify small molecule agonists of the estrogen receptor alpha (ER-alpha) signaling pathway using the BG1 cell line (AID 743079); conditions: BG1Luc4E2 cells, ERE-luciferase agonist, 22 h; activation: at 70.3 µM (top of the series); also: nearly all actives have a fitted effect of over 20% in size
[17] = qHTS assay to identify small molecule antagonists of the estrogen receptor alpha (ER-alpha) signaling pathway using the BG1 cell line (AID 743080; calls by dose curve;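 also: BG1 cells stimulated with 17beta-estradiol alongside compound; nearly all actives have a fitted effect of over 25% in size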)
In short: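 Readout is ONE-Glo luminescence, taken 30 min at room temperature after reagent addition, preceded by a CellTiter-Fluor viability read; BG1-Luc-4E2 cells had received compound and 17beta-estradiol for 21.5 h at 37 C.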

[18] = target: Androgen receptor (Homo sapiens) (UniProt P10275); experiment: qHTS assay to identify small molecule antagonists of the androgen receptor (AR) signaling pathway using the MDA cell line (AID 743042; also: nearly all actives have a fitted effect of over 55% in size)
In short: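 MDA-kb2 breast carcinoma cells carrying MMTV-luciferase (AR/GR responsive) were co-treated with compounds and the agonist R1881 for 16 h at 37C. Inhibition read as ONE-Glo luminescence; CellTiter-Fluor fluorescence measured in parallel for cytotoxicity.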

[19] = qHTS assay for identifying genotoxic compounds that show differential cytotoxicity against isogenic chicken DT40 cell lines with known DNA damage response pathways - Rad54/Ku70 mutant cell line (AID 743015); also: nearly all actives have a fitted effect of over 60% in size; also: potency is read from the fitted curve at half-maximal effect

Measured: Potency

CC1C2CC(CC2C2CCCC(O)C2)C1(C)C (configuration not stated)
inactive: [1] | [3] | [4] | [5] | [6] | [7] | [8]
active: [2] 24.3 µM

C(=C\c1ccccc1)/CN1CCN(C(c2ccccc2)c2ccccc2)CC1
inactive: [1] | [2] | [9] | [7] | [8] | Aromatase (Homo sapiens)
active: [4] 12.7 µM

CC(=O)[C@H]1CC[C@H]2[C@@H]3C[C@H](C)C4=CC(=O)CC[C@]4(C)[C@H]3[C@@H](O)C[C@]12C
inactive: [1] | [11] | [3] | [4] | [5] | [6] | [7] | [8] | Aromatase (Homo sapiens)
active: [10] 9.02 µM | [12] 0.0129 µM | [13] 0.0285 µM

CCCCC(CC)COC(=O)COc1ccc(Cl)cc1C (configuration not stated)
inactive: [1] | [9] | [3] | [4] | [5] | [6] | [14] | [7] | [15] | [16] | [17] | [8] | Aromatase (Homo sapiens)
active: [2] 68.6 µM

O=C(OCCOCCO)c1ccccc1Nc1cccc(C(F)(F)F)c1
inactive: [1] | [2] | [9] | [3] | [5] | [6] | [14] | [7] | [15] | [16] | [17] | [8] | Aromatase (Homo sapiens)

CN(C(=O)C(Cl)Cl)c1ccc(OC(=O)c2ccco2)cc1
inactive: [1] | [9] | [11] | [13] | [3] | [18] | [5] | [6] | [7] | [8] | Aromatase (Homo sapiens)
active: [10] 26.6 µM

CC(=O)Oc1ccc(C(=C2CCCCC2)c2ccc(OC(C)=O)cc2)cc1
inactive: [1] | [10] | [19] | [3] | [14] | [7] | [15] | [16] | [17] | [8] | Aromatase (Homo sapiens)

C[C@@H]1C[C@H]2[C@@H]3CCC4=CC(=O)C=C[C@]4(C)[C@@]3(F)[C@@H](O)C[C@]2(C)[C@H]1C(=O)CO
inactive: [1] | [9] | [3] | [6] | [7] | [8] | Aromatase (Homo sapiens)
active: [10] 13.3 µM | [19] 26.6 µM

CC[C@H](NC(=O)c1cc(F)ccc1NS(=O)(=O)c1cccc2cccnc12)c1ccccc1
inactive: [1] | [3] | [4] | [6] | [7] | [15] | [16] | [8] | Aromatase (Homo sapiens)
active: [2] 57.9 µM | [19] 64.9 µM

O=[N+]([O-])c1cccc(S(=O)(=O)NCCNS(=O)(=O)c2cccc([N+](=O)[O-])c2)c1
inactive: [1] | [10] | [19] | [13] | [3] | [4] | [5] | [6] | [14] | [7] | [15] | [16] | [17] | [8] | Aromatase (Homo sapiens)
